Test results published in PubChem BioAssay AID743480 (Broad Institute, 2014).
This is one part of the list. The source made the active and inactive calls.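 How the source made its calls: active means compounds whose fitted half-maximal signal-loss concentration is at most twice their highest valid dose; inconclusive means flat curve with 30 to 70% signal loss, or poor fit; inactive means the rest.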

Test: HepG2 viability loss by ATP level – cell-based, CellTiter-Glo luminescence, cherry-pick, set 4, cytotoxicity control, dose response (AID 743480)
Conditions: 72 h; series mostly up to 26 µM; activity change, negative = cytotoxicity: at the top concentration

Row | Structure (SMILES) | activity change, negative = cytotoxicity
1 | CC[C@H]1OC(=O)[C@H](C)[C@@H](O[C@H]2C[C@@](C)(OC)[C@@H](O)[C@H](C)O2)[C@H](C)[C@@H](O[C@@H]2O[C@H](C)C[C@H](N(C)C)[C@H]2O)[C@](C)(O)C[C@@H](C)[C@@H]2N[C@@H](COCCOC)O[C@H]([C@H]2C)[C@]1(C)O | 23.7 unspecified (inactive)
2 | C=CCNC(=O)c1ccccc1NC(=O)c1ccc(Cl)c(S(=O)(=O)Nc2cccc(C)c2C)c1 | 13 unspecified (inactive)
3 | COc1ccc(Cn2c(-c3ccc(Cl)cc3)c[n+]3ccccc23)cc1 | 9.96 unspecified (inactive)
